Inconclusive results are not listed. Unmarked numbers belong to inactive results. Calls of active or inactive are those of the source. The call rests on the fitted dose curve.
On the % scale 0 is the no-effect control and ±100 the full control effect.

The test can be described thus: p53 small molecule agonists, cell-based qHTS assay with rat liver microsomes (AID 1963578). Conditions: HCT-116 p53RE-bla, beta-lactamase ratio, 16 h; series mostly up to 66 µM; activation: at the top concentration. The text has this: U.S. Tox21 Program National Center for Advancing Translational Sciences [NCATS] Division of Preclinical Innovation [DPI] U.S. Environmental Protection Agency [EPA] National Institutes of Environmental Health Sciences [NIEHS] National Toxicology Program [NTP] U.S. Food and Drug Administration [FDA] Tox21 Assay Overview: p53, a tumor suppressor protein, is activated following cellular insult, including DNA damage and other cellular stresses. The activation of p53 regulates cell fate by inducing DNA repair, cell cycle arrest, apoptosis, or cellular senescence. The activation of p53, therefore, is a good indicator of DNA damage and other cellular stresses. […] The activation of the reporter gene under culture conditions can be detected by fluorescence intensity. This cell line was used to screen the Tox21 10K compound library in the condition of presence of rat liver microsomes and to identify agonists that activate the p53 signaling pathway after in vitro metabolic activation (Ooka et al., Archive of Toxicology 96:1975-1987, 2022).
Tox21 Assay Protocol Summary: The p53RE-bla cells were dispensed at 4,000cells/3ul/well in 1536-well black-clear bottom plates. After the assay plates were incubated at 37 C, 5% CO2 incubator for 5 hours, 23 nL of compounds dissolved in DMSO, positive controls or DMSO only was transferred to the assay plate. Following compound addition, 3 uL of rat liver microsomes (Molecular Toxicology, Boone, NC) at final concentration of 0.5 mg/mL and 1uL of Beta-Nicotinamide adenine dinucleotide 2-phosphate (NADPH) at final concentration of 0.5 mg/mL were transferred to the assay plate. The plates were incubated at 37 C for 16 hours. 1 uL of LiveBLAzer detection mixture was added to each well and the plates were incubated at room temperature in the dark for 2 h.
On to `Nc1ccc(S(=O)(=O)Nc2ccc(Cl)nn2)cc1`, for which the “activation” value was -0.632% [at 30.3 µM].

With `COc1ccc2cc3[n+](cc2c1OC)CCc1cc2c(cc1-3)OCO2`, the Potency entry was “inactive”.

`COc1cccc(Br)c1`: the “activation” value was -0.334%.

Consider `Cc1cc(CCC(=O)OCCOCCOCCOC(=O)CCc2cc(C)c(O)c(C(C)(C)C)c2)cc(C(C)(C)C)c1O`, for which the “activation” value was 0.15%.

Turning to `CC(=O)c1sc(C)nc1C`, the “activation” value is -1.56%.

For the compound `COC(=O)c1cc(Cl)ccc1OC`, the “activation” value is 0.154% [at 30.3 µM].

For `C=CC(C)(O)CC/C=C(\C)CC` (stereo not given), the “activation” value is -2.27%.

For the compound `OC[C@H]1O[C@@H](O[C@H]2[C@H](O)[C@@H](O)[C@H](O)O[C@@H]2CO)[C@H](O)[C@@H](O)[C@H]1O`, the “activation” value is -2.94%.

Consider `COc1ccc(C(=O)c2cccc(O)c2)c(OC)c1`, for which the “activation” value is -0.0186%.

In the case of `COC(=O)c1ccc(C)cc1C1=NC(C)(C(C)C)C(=O)N1` (stereo not given), the “activation” value was -0.985%.

Regarding `O=C(c1ccc(Cl)cc1)c1ccc(Cl)cc1`, the “activation” value is 1.22%.

As to `COC(=O)CCCCC(=O)O`, the “activation” value is 0.52%.

For the compound `Cc1cc(C)c(C)c(O)c1`, the “activation” value is -6.63%.

On to `Cc1ncc(CSSCc2cnc(C)c(O)c2CO)c(CO)c1O`, for which the “activation” value is -1.3% [at 30.3 µM].

In the case of `CC1CC(=O)CC(C)(C)C1` (stereo not given), the “activation” value is -1.45%.

As for `CC(=O)SC[C@@H](C)C(=O)N1CCC[C@H]1C(=O)N[C@@H](Cc1ccccc1)C(=O)O`, the “activation” value was -1.02% [at 30.3 µM].

Regarding `C=CC(C)(O)CC/C=C(/C)CCC=C(C)C` (stereo not given), the “activation” value was -1.49%.

In the case of `CC1(C)O[C@H]2CC(=O)OC[C@]23[C@H]2CC[C@@]4(C)[C@H](c5ccoc5)OC(=O)[C@H]5O[C@]54[C@]2(C)C(=O)C[C@@H]13`, the “activation” value is -1.03% [at 30.3 µM].

Regarding `O=C1c2cccc(O)c2C(=O)c2c(O)cccc21`, the Potency entry is “inactive”.

As to `C=C(C)C(=O)OCCCCCCCC(C)C`, the “activation” value is 0.0091%.

As for `O=C(O)c1ccc(O)cc1O`, the “activation” value is -0.202%.

`CC(=O)c1cc(C)oc1C`: the “activation” value was 2.86%.

Take `Cc1ccccc1C`: the “activation” value was -3.99%.

On to `C=CC(O)CCCCC` (stereo not given), for which the “activation” value is 1.25%.

Regarding `NC(=O)NC1N=C([O][Al])NC1=O` (stereo not given), the “activation” value was 1.22% [at 30.3 µM].

On to `COc1cccc2c1C(=O)c1c(O)c3c(c(O)c1C2=O)C[C@@](O)(C(=O)CO)C[C@@H]3O[C@H]1C[C@H](N)[C@H](O)[C@H](C)O1`, for which the Potency result is “inactive”.

Turning to `[Cl][In]([Cl])[Cl]`, the Potency result is “inactive”.

`CCOC(=O)CN`: the “activation” value is 0.0918%.

For the compound `CCN1C(=O)c2ccccc2C1Nc1ccc(OCCN2CCCCC2)cc1` (stereo not given), the “activation” value was -2.09% [at 30.3 µM].

As for `OC/C=C/CO`, the “activation” value is 2.33%.

For the compound `CC(C=O)c1ccccc1` (stereo not given), the “activation” value is -1.9%.

For `CC(C)c1cccc(C(C)C)c1N`, the “activation” value is 0.216%.

Turning to `Nc1ccccc1S(=O)(=O)O`, the “activation” value was -0.842%.

On to `COC(/C=C(\C)CCC=C(C)C)OC`, for which the “activation” value is 1.67%.

For `CC(C)CCCCCOC(=O)CS`, the “activation” value is 0.427%.

For `CCc1cnc(C(=O)O)c(C(=O)O)c1`, the “activation” value is -0.466%.

On to `CC1(C)[C@@H]2CC[C@]3(C2)[C@@H]1C(=O)CCC3(C)C`, for which the “activation” value is -1.86%.

Take `CC(=O)c1cc2ccccc2s1`: the “activation” value was -0.138% [at 30.3 µM].

With `Oc1cccc2ccccc12`, the Potency result is “inactive”.

`c1ccc2c(c1)CCc1ccccc1N2`: the Potency result was “inactive”.

Source of the values: PubChem BioAssay (Tox21).
